The list is not random: actives were taken first. Their share in the collection is about 7%.
AHR act = AHR activators, primary screen, cell-based, luminescence, luciferase reporter, human; AHR-responsive luciferase reporter cells; activation, % at 5 µM; actives 2.5% (n = 320,000); AID 2796, 2010; in the data active = activation above about 47%;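 also: 0% = vehicle wells and 100% = reference agonist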
Target sequence (P35869 whole entry, looked up): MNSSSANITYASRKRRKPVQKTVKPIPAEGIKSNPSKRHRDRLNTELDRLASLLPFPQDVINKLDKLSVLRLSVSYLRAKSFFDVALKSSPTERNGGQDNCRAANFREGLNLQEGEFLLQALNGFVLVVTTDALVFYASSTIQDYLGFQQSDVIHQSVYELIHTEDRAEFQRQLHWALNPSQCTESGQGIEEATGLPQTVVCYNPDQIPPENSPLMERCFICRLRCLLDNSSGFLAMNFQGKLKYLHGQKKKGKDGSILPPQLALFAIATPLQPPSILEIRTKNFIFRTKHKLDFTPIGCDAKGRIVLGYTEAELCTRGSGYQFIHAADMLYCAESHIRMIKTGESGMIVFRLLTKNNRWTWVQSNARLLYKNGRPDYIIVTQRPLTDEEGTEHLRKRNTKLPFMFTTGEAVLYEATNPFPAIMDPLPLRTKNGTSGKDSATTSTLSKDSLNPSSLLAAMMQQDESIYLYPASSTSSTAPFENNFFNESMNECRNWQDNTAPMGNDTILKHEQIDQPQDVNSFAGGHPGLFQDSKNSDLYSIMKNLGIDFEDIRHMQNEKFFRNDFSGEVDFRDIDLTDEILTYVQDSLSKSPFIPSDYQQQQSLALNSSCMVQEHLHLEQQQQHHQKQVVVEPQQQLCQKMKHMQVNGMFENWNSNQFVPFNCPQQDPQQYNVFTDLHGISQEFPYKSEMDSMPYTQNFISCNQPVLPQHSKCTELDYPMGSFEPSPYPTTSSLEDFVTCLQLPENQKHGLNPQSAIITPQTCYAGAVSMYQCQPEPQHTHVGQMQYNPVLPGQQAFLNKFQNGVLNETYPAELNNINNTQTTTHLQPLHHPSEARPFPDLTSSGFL
KLK7 zymogen act = proKLK7 zymogen activators, primary screen, biochemical, fluorescence intensity; Kallikrein-7 (Homo sapiens), P49862; purified proKLK7, EDANS-DABCYL substrate fluorescence; 100% is mature enzyme control, 0% vehicle; activation, % at 7 µM; actives 0.9% (n = 370,000);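 active = activation above the mean of all tested compounds plus 3 SD, computed per campaign excluding outliers beyond control limits, cut at about 13% in these data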
rCAG RNA binder = binders of r(CAG) RNA repeats, primary screen, biochemical, fluorescence; r(CAG) RNA repeat, TO-PRO-1 dye displacement fluorescence; inhibition, % at 3 µM; actives 1.3% (n = 370,000); AID 651821, 2012;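 active = inhibition above the plate cutoff, the mean of all test compounds on that plate plus 3 SD, cut at about 35% in these data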;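 also: 0% = DMSO alone and 100% = 100 µM mitoxantrone as full dye displacement; higher means more dye released from RNA so lower well fluorescence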
ADAM17 inh = ADAM17 inhibitors, primary screen, biochemical, QFRET | Disintegrin and metalloproteinase domain-containing protein 17 (Homo sapiens), P78536 | recombinant ADAM17, EDANS/DABCYL FRET peptide cleavage | inhibition, % at 6.95 µM | actives 0.83% (n = 370,000) | AID 720648, 2013;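 active = inhibition above the mean of compounds lying between control limits plus 3 SD, set per campaign, cut at about 8.5% in these data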;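 also: 0% = DMSO-only wells as the low control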
ADAM10 inh = human ADAM10 inhibitors, primary screen, biochemical, QFRET, HTS; actives 0.62% (n = 370,000); inhibition, % at 7 µM; AID 720582, 2013; recombinant ADAM10, EDANS/DABCYL FRET peptide cleavage, 3 h;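 active = inhibition above a per-campaign cutoff equal to the mean of compounds falling between control-based bounds plus 3 SD, cut at about 20% in these data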;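 also: 0% = DMSO wells while the 100% control is not disclosed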
GRIN3A LBD mod = binders of NR3A ligand-binding domain, primary screen, biophysical, differential scanning fluorimetry, uHTS. NR3A LBD differential scanning fluorimetry, Tm shift; 0% = protein alone, 100% = glycine-bound protein. Tm shift relative to glycine control, % at 25 µM. Glutamate receptor ionotropic, NMDA 3A (GRIN3A) ligand-binding domain. actives 2.5% (n = 340,000);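 active = melting temperature shift of at least 10% of the positive control shift, at one fixed dose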
The depositor's hits bear a star; nt = no result shown.

SMILES	AHR act	KLK7 zymogen act	rCAG RNA binder	ADAM17 inh	ADAM10 inh	GRIN3A LBD mod
Cc1ccc(C(=O)NC(=S)Nc2cccc(NC(=O)c3ccccc3)c2)cc1[N+](=O)[O-]	34	0	14	2	6	19*
O=C1C=CC(=Nc2ccc3c(c2)C(=O)c2ccccc2-3)O1	nt	0	7	12*	11	-2
O=C(NCCN1CCC(Cc2ccccc2)CC1)C1CCCN(S(=O)(=O)c2ccc([N+](=O)[O-])cc2)C1 (stereo not drawn)	nt	1	2	-2	-9	nt
Cc1cccc2c(N=O)c(O)n(CCc3ccccc3)c12	67*	0	11	0	6	0
COc1ccc(-c2cn3cccnc3n2)cc1NC(=O)C1CCCC1	21	2	0	-33	-103	1
CC1(c2nnnn2Cc2ccccc2)CSCC(=O)N1Cc1cccs1 (stereo not drawn)	nt	0	5	2	3	nt
CCOC(=O)c1sc2ccccc2c1OC(=O)c1ccccc1	6	1	-3	-1	-4	14*
C=CCn1c(SCC(=O)NCC2CCCO2)nc2c([nH]c3ccccc32)c1=O (stereo not drawn)	55*	0	-5	-5	-11	2
O=C(CSc1nnc(SCc2cccc3ccccc23)s1)Nc1ccc(Oc2ccccc2)cc1	nt	1	12	-1	11	nt
O=C(Nc1cccc(F)c1)C1CCCN(c2cnccn2)C1 (stereo not drawn)	52*	-1	-3	-9	-34	2
O=[N+]([O-])c1ccc(Nc2nc(N/N=C\c3ccc4c(c3)OCO4)nc(N3CCCCC3)n2)cc1	71*	-1	10	0	-1	13*
CCN(CC)S(=O)(=O)c1ccc(NC(=O)Nc2cccc(C(F)(F)F)c2)cc1	0	0	35	14*	39*	31*
COc1ccc2o/c(=N\O)c(C(=O)Nc3ccc(C)cc3)cc2c1	nt	4	4	-57	-163	16*
CCCCc1ccc(NC(=S)NCc2cccs2)cc1	0	1	1	3	14	11*
Cc1cn(S(=O)(=O)c2cc(Br)ccc2Br)cn1	0	-1	2	0	6	10*
C[C@@H]1CN([C@H](C)CO)C(=O)c2cc(NC(=O)Nc3ccccc3)ccc2O[C@@H](C)CCCCO[C@H]1CN(C)S(C)(=O)=O	nt	0	6	-2	-1	nt
COc1cccc(/C=C2\CCc3ccccc3C2=O)c1	2	0	-2	2	2	22*
CC(C)[C@H](NC(=O)c1ccco1)C(=O)N1CCC[C@H]1C(=O)NCc1ccccc1	nt	1	2	-3	2	nt
C[C@H](CO)N1C[C@H](C)[C@@H](CN(C)C(=O)c2ccncc2)OCc2cn(nn2)CCCC1=O	nt	0	0	-2	-1	nt
O=C(NC1CCCC1)C(c1cccs1)N(C(=O)c1csnn1)c1ccccc1F (stereo not drawn)	2	1	-4	-1	-3	-5
CC(C)NC(=S)N=Nc1c(O)[nH]c2ccc(C(C)C)cc12	67*	0	5	1	4	-3
CCOc1ccc(/C=C2\SC(=S)N(CCC(=O)O)C2=O)cc1	-8	0	5	-3	3	4
COc1ccc(Br)cc1Cn1nnc(C(=O)Nc2ccc3c(c2)OCCO3)c1N	60*	-1	2	2	9	-5
COc1ccc2cc(C(=O)N/N=C/c3sc4ccccc4c3O)ccc2c1	44	0	33	-3	-12	12*
COCC(=O)Nc1ccc(S(=O)(=O)Nc2nccs2)cc1	-1	0	4	-1	-1	0
SMILES	AHR act	KLK7 zymogen act	rCAG RNA binder	ADAM17 inh	ADAM10 inh	GRIN3A LBD mod
O=C(NCCn1cc(SCc2ccc(F)cc2)c2ccccc21)c1ccccc1F	43	nt	nt	nt	nt	-10
O=C(COC(=O)Cc1c(Cl)cccc1Cl)Nc1ccc(OC(F)(F)F)cc1	67*	0	-1	2	14	8
CC(C)c1c(C(=O)N/N=C/c2c[nH]c3ccccc23)nnn1-c1nonc1N	28	0	20	3	-1	38*
CCCN(Cc1ccccc1)C(=S)Nc1cccc(C)c1C	1	0	-4	2	3	1
CCCn1c(O)c(/C=C2\C=NN=C2c2ccccc2)sc1=S	9	1	18	-1	11	16*
O=C(NC(=S)Nc1ccc(O)cc1)c1ccccc1Cl	23	0	-1	3	5	16*
O=C(/C=C/c1ccc(Cl)cc1Cl)Nc1ccncc1	1	0	6	4	7	32*
CCC(C)C(=O)Nc1nc(C)c(-c2csc(Nc3ccc(Cl)cc3)n2)s1 (stereo not drawn)	51*	0	27	1	0	-2
CC1(C(=O)NS(=O)(=O)c2ccc(Cl)cc2)CCN1C(=O)CCc1ccccc1 (stereo not drawn)	nt	0	11	-2	-12	nt
CCC(=O)c1ccc(OCc2ccccc2)c(OC)c1	6	0	-8	-4	-11	11*
CCOC(=O)CC(=O)CSc1nc(-c2ccc3c(c2)OCO3)cc(C(F)(F)F)c1C#N	60*	nt	nt	nt	nt	1
COc1ccc(CCn2cnn3c(=O)c4ccccc4nc3c2=O)cc1OC	nt	0	1	0	5	nt
CC(C)CC(=O)N1CC=CC[C@@H](c2ccc(Cl)cc2)N(Cc2ccc(Cl)cc2)C(=O)[C@@H]1Cc1ccccc1	nt	-1	12	-3	13	12*
CCOc1ccc(-n2c(SCC(=O)c3ccccc3Cl)nnc2-c2ccncc2)cc1	nt	0	6	5	9	nt
O=C(Nc1cc2nn(-c3ccccc3)nc2cc1Cl)c1ccco1	47*	0	2	-6	-10	-4
COc1ccc(C(C(=O)N(C)C2CCCC2)N(Cc2ccc(F)cc2)C(=O)c2csc(N3CCOCC3)n2)cc1OC (stereo not drawn)	nt	1	-2	-2	-7	nt
O=C(C=Cc1ccccc1Cl)c1ccccc1	nt	0	1	0	-1	-37
COc1ccc(O)c(C(=O)CC(=O)c2ccc(F)cc2)c1	-5	8	5	-131	-349	-6
CSc1nc2c(c(=O)[nH]1)C(c1cccs1)C1=C(CCCC1=O)N2 (stereo not drawn)	2	-1	1	-6	-29	-3
CC(=O)c1cnc2c(-c3cccc(Br)c3)cnn2c1C	16	1	4	4	3	-3
CC(=O)N(CCc1cccc(C)c1)Cc1cc2cc(C)ccc2[nH]c1=O	49*	0	-8	-9	-19	-2
O=C(OCc1cn(Cc2ccc(F)cc2F)nn1)N1CCOCC1	nt	0	3	-7	-3	nt

Screening results (PubChem BioAssay)
